Only some compounds are listed: those with a hit (about 1.5% of all), similar ones and a draw of the others.
Epigenetic reg – epigenetic control regulation, reporter derepression; murine LDR cells, GFP reporter derepression, 30 h; 280,000 tested, 0.2% active; Potency, µM (top dose mostly 53.9 µM), actives largely listed as activators; note: nearly all actives have a fitted effect of over 60% in size
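Reporter derepression read as number of fluorescent GFP-positive objects, 20-120 um in size, counted by laser-scanning cytometer. Mouse LDR line with an epigenetically silenced CMV-GFP locus; compound incubation 30 h, 37 C.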
NPSR antagonist – antagonists of human neuropeptide S receptor cAMP signaling; 220,000 tested, 1% active; Q6W5P4; Potency, µM (top dose mostly 38.3 µM), usual class: inhibitors; AID 1461; CHO-NPSR cells, cAMP TR-FRET, antagonist mode; note: nearly all actives have a fitted effect of over 50% in size
Target sequence (Q6W5P4 whole entry, looked up): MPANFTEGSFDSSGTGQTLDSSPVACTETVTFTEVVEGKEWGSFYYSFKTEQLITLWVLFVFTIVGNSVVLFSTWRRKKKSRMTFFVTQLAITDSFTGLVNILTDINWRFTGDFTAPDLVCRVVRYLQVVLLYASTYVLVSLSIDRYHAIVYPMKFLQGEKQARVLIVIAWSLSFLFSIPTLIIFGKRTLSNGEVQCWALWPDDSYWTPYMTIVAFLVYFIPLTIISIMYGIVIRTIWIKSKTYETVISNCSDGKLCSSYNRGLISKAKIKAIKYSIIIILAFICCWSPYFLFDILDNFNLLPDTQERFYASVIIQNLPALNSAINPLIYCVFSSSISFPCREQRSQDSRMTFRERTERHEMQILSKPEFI
HTT ATP protect – cytoprotection in Huntington HTT-Q103 PC12 cell model | 230,000 tested, 0.14% active | Potency, µM (doses to about 56.4 µM), hits mostly activators | PC12 HTT-Q103 induced, cytoprotection, ATP luminescence, 40 h; note: nearly all actives have a fitted effect of over 45% in size
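Stable PC12 Q103-GFP cells in serum-supplemented, phenol red-free DMEM; induction by tebufenozide at 100 nM final; compound dose series; cell viability quantified luminescently from ATP.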
HttQ103 aggreg – inhibitors of mutant huntingtin aggregate formation in PC12 cells. PC12 HttQ103-GFP aggregates, Acumen cytometry, 40 h. Potency, µM (highest dose often 46.1 µM), actives largely listed as inhibitors. 220,000 tested, 1.1% active; note: nearly all actives have a fitted effect of over 60% in size
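PC12/HTTQ103-GFP, ecdysone-inducible; teb 100 nM; cpd qHTS titration; GFP aggregates read on laser cytometer, Ex 488/Em 500-530 nm.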
LMNA splice mod – LMNA splicing modulation; HeLa LMNA splicing GFP/RFP minigene ratio, 48 h; Potency, µM (doses to about 46.1 µM), most hits filed as inhibitors; 200,000 tested, 0.01% active; AID 1487; active = well fitted inhibition curve with a large enough effect in the signal ratio, with a control signal flat, not every such curve was filed as active; inconclusive = small, poorly fitted or top-dose-only effect, or effect the other way, or a change in a side signal; the % refers to the signal ratio
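S3 HeLa cells stably expressing lamin A-EGFP splicing minigene plus DsRed2, 600 cells/well, 48 h compound exposure at 37C. Laser-scanning cytometry; analysed as GFP (500-530 nm)/RFP (575-640 nm) total intensity ratio; 0.5% DMSO vehicle.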
Numbers stand for hits; n = inactive; u = inconclusive; x = no result shown; ! = repeats disagree; [ ] = dose if it differs, or a comment. Unless noted, calls come from the whole dose curve; as a rule, active = well fitted curve in the direction sought with a large enough effect; inconclusive = small, poorly fitted or top-dose-only effect, or another doubt; inactive = no such curve, though single readings can be large; an effect the other way counts as inactive or inconclusive.

SMILES | Epigenetic reg | NPSR antagonist | HTT ATP protect | HttQ103 aggreg | LMNA splice mod
COc1ccc(Br)cc1CNC(=O)c1ccc2c(c1)nc1n2CCCCC1 | n | x | x | x | u
CO/N=C(\C(=O)N[C@@H]1C(=O)N2C(C(=O)O)=C(CSc3nc(=O)c(O)nn3C)CS[C@@H]12)c1csc(N)n1 | x | x | n[1.9 µM] | x | x
Cc1ccc(-n2c(-c3ccccc3)c[n+]3c2CCC3)cc1 | n | n | n | 8.91µM | x
O=C(/C=C/c1ccc(-c2ccc(F)cc2)o1)N1CCCC1 | n | n | n[10 µM] | n | x
COc1ccc(CNC(=O)c2ccc(N3CCCC3)c(NC(=O)NCc3ccc(F)cc3)c2)cc1 | n | x | x | x | n
COc1cccc(/C=N/Nc2nc3ccccc3n3cnnc23)c1O | n | n | n[10 µM] | 8.91µM | u
Cc1[nH]c2ccccc2c1CCN(Cc1cccnc1)C(=S)Nc1cccc(F)c1 | n | n | n | n | u
CCN(C(=O)c1oc2ccc(S(=O)(=O)N3CCCCCC3)cc2c1C)c1ccccc1 | n | x | x | x | n
CCOC(=O)c1sc(NC(=O)Nc2ccc(Cl)cc2)cc1C | n | u | n[10 µM] | 22µM | u
CC1=NNC(=O)/C1=C\c1cn(-c2ccccc2)nc1-c1ccccc1 | n | 13µM | n[1.9 µM] | n[9.22 µM] | x
FC(F)(F)c1cnc(C(c2ccccn2)c2ncn[nH]2)c(Cl)c1 (configuration not stated) | n | n | n[10 µM] | 12.6µM | u
N#C/C(=N\Nc1ccc(S(=O)(=O)N2CCOCC2)cc1)C(N)=S | n | n | n[10 µM] | n[9.22 µM] | u
N#C/C(=C\c1ccccc1)C(=O)Nc1cc(S(=O)(=O)N2CCOCC2)ccc1N1CCCC1 | n | n | 0.708µM | u | u
Cc1nc(C)c(-c2csc(NCc3ccco3)n2)s1 | n | n | n[10 µM] | n | n
Cc1cccc(NC(=O)c2oc3c(c2C)C(=O)CC(C)(C)C3)n1 | n | n | n[0.074 µM] | 22µM | n
Cc1cc(C)nc(SCC(=O)N/N=C/c2cc(C)n(-c3ccccc3C)c2C)n1 | n | n | x | u | u
CCN(CC)CCN(C(=O)c1ccc(S(=O)(=O)N2CCCCC2)cc1)c1nc2cc3c(cc2s1)OCO3 | n | 10µM | x | u | x
N#CC(C#N)=NNc1ccc(S(=O)(=O)N2CCCCC2)cc1 | n | n | n[10 µM] | 20µM | n
CCCN(C(=O)Cn1ncc2c1-c1ccccc1OC2)c1cccc(C)c1 | n | x | x | x | x
O=C(c1ccc2c(c1)N(Cc1ccc(Cl)cc1)C(=O)c1ccccc1S2=O)N1CCC(Cc2ccccc2)CC1 (configuration not stated) | n | x | x | x | x
O=[N+]([O-])c1cnc2ccccn12 | n | n | 4µM | n[9.22 µM] | x
CC1CCN(C(=O)CN2c3ccc(C(C)C)cc3-c3ccccc3S2(=O)=O)CC1 | n | x | x | x | n
Cc1ccc(S(=O)(=O)O[C@@H]2[C@H]([C@@H]3COC(C)(C)O3)O[C@H]3OC(C)(C)O[C@@H]32)cc1 | x | x | n[10 µM] | x | x
O=C(Nc1nnc(C(F)(F)F)s1)c1ccc(Br)s1 | n | n | x | 5.62µM | u
O=C(OCC(=O)N1CCN(C(=O)c2ccco2)CC1)c1cc(-c2ccc(Cl)c(Cl)c2Cl)nc2ccccc12 | n | 10µM | n | n[9.22 µM] | n
SMILES | Epigenetic reg | NPSR antagonist | HTT ATP protect | HttQ103 aggreg | LMNA splice mod
Cc1cc(C(=O)N/N=C/c2cc([N+](=O)[O-])ccc2O)c2ccccc2n1 | n | n | n[10 µM] | 7.08µM | u
COc1cccc(CCNC(=O)c2ccc(Cn3c(SCc4ccccc4)nc4cccnc43)cc2)c1 | n | x | x | x | x
CC(C)Nc1nnc(SCC(=O)c2c(N)n(Cc3ccccc3)c(=O)n(C)c2=O)s1 | n | n | n | 0.11µM | n
C=CCCC(=O)Nc1nc(C)c(-c2csc(Nc3cc(OC)ccc3OC)n2)s1 | n | n | n | 10µM | u
CCCc1nc2ccccc2c(=O)n1/N=C/c1c(C)[nH]n(-c2ccc(C)cc2)c1=O | n | n | n[0.074 µM] | 17.8µM | u
N#CC(C#N)=C1C=C2C=C(N3CCOCC3)CCC2CC1 (configuration not stated) | 10µM | n | n[10 µM] | 1.26µM | u
Cc1ccc(-c2csc(=Nc3cccnc3)n2CCCN2CCCC2=O)cc1C | n | n | n[10 µM] | n | n
CS(=O)(=O)Nc1ccccc1C(=O)Nc1cc(Cl)cc(Cl)c1 | n | n | n[10 µM] | 8.91µM | n
Cc1cc(C)c(Cn2c3ccccc3c3cnn(CC(=O)NC4CCC(C)CC4)c(=O)c32)c(C)c1 (configuration not stated) | n | x | x | x | x
Cc1ccc2nc(-c3ccc(NS(=O)(=O)c4ccccc4)cc3)sc2c1 | n | n | n[10 µM] | n | n
CCN1/C(=C/c2cc[n+](CCCS(=O)(=O)[O-])c3ccccc23)Sc2ccccc21 | 12.6µM | n | n[10 µM] | n | u
COc1ccc(C(CC(=O)Nc2cccc(C)c2C)N2Cc3ccccc3C2=O)cc1 (configuration not stated) | n | x | x | x | x
COc1ccc(Oc2ncc3nc(C)c(=O)n(C)c3n2)cc1 | x | x | n | x | x
CC1(C)COC(c2cc([N+](=O)[O-])ccc2Cl)=N1 | n | n | n | n | n
O=C(c1ccc(COc2c(F)c(F)c(F)c(F)c2F)o1)N1CCOCC1 | n | n | n | n | n
O=C(NC1C/C(=N/O)c2cc3c(cc21)OCO3)C(F)(F)F (configuration not stated) | n | n | 4µM | u | x
Cc1[nH]c2ccccc2c1/C=N/NC(=O)C1CC1(c1ccccc1)c1ccccc1 (configuration not stated) | n | n | n[10 µM] | 12.6µM | u
Cn1cccc1C(=O)N1CCC2(CCCN(c3ccccc3)C2)CC1 | x | x | n | x | x
CCc1ccc(NC(=O)CSc2nc3cc(C(=O)OC)ccc3c(=O)n2Cc2ccco2)cc1 | n | n | n | n | n
COc1cccc(-c2nccc(NCc3ccc(OC)cc3OC)n2)c1 | x | x | n | x | u
O=C1N/C(=C/c2cccs2)C(=O)N1Cc1ccccc1F | n | n | n | n | n
CCCNc1nc2c(c(=O)n(C)c(=O)n2C)n1Cc1cccc(C)c1 | n | n | n[10 µM] | 14µM | u
COc1ccc(NC(=O)c2sc3nc4c(c(-c5ccc(OC)cc5)c3c2N)C(=O)CC(C)(C)C4)cc1 | n | x | x | x | x
Cc1ccccc1S(=O)(=O)Cc1ccc(C(=O)N2CCN(c3cccc(C)c3C)CC2)o1 | n | u | n[10 µM] | 13µM | u
Cc1nn(-c2ccccc2)c(Cl)c1/C=C1\SC(=S)NC1=O | n | 10µM | n | u | u
SMILES | Epigenetic reg | NPSR antagonist | HTT ATP protect | HttQ103 aggreg | LMNA splice mod
O=c1[nH]c2ccccc2n1CCCSc1cnc2ccccc2n1 | n | n | n | 11.2µM | n
Cc1ccn2c(-c3csc(NCc4ccccc4)n3)c(C)nc2c1 | n | u | n[1.9 µM] | 11µM | u
COc1ccc(-c2ccc3c(n2)CCCN3C[C@H](O)CN2CCCc3nc(C)c(C)cc32)cc1 | n[10.1 µM] | x | n[10 µM] | x | x
c1ccc(-c2csc3nnc(SCc4ccc5c(c4)OCO5)n23)cc1 | n | n | n[10 µM] | 10µM | n
O=C(c1cnn(-c2ccccc2)c1)c1ccccc1O | n | n | n[10 µM] | 11.2µM | n
CN1CCN(C2=CC3=CC(=C(C#N)C#N)CCC3CC2)CC1 (configuration not stated) | u | n | n | 0.316µM | x
CN1/C(=C\C(=O)c2cccnc2)C(C)(C)c2ccccc21 | n | n | n[10 µM] | n | u
CC1(C)Cc2c(sc3[nH]c(=S)n(Cc4ccccc4)c(=O)c23)CO1 | n | n | n | 18µM | n

Screening data from PubChem BioAssay.
